# From PubChem BioAssay (EPA / NIEHS)
# The source made the active and inactive calls. The calls were made as follows: active = hit-call score of the fitted dose curve at least 0.9, where 1 is the maximum; inactive = score below 0.9.
# Legend:
# Conditions in all cases: mRNA level, 48 h; actives raise or lower the signal
# [1] = read-out: growth arrest and DNA damage 45 (GADD45G), GADD45G (gene 10912); assay: LTEA_HepaRG_GADD45G: Life Technologies and Expression Analysis (LTEA) Assay for growth arrest and DNA damage 45 (GADD45G) using HepaRG (AID 2283499)
# In short: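 HepaRG, 48 h exposure, top 100 uM, half-log 8-point series, 0.5% DMSO vehicle, duplicates. Readout: GADD45G transcript by qRT-PCR (Fluidigm array), housekeeping-normalised (ACTB/GAPDH/POLR2A). Bidirectional curve fit vs DMSO baseline.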
# [2] = read-out: Glutamate-cysteine ligase regulatory (GCLM), GCLM (gene 2730); assay: LTEA_HepaRG_GCLM: Life Technologies and Expression Analysis (LTEA) Assay for Glutamate-cysteine ligase regulatory (GCLM) using HepaRG (AID 2283500)
# In short: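 Endpoint is GCLM transcript level by qRT-PCR, normalized to three housekeeping genes, after 48 h chemical exposure of human HepaRG cells (0.5% DMSO vehicle, top 100 uM, half-log dilutions). Fitting was bidirectional relative to DMSO.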
# [3] = read-out: Glutathione S-transferase M3 (GSTM3), GSTM3 (gene 2947); assay: LTEA_HepaRG_GSTM3: Life Technologies and Expression Analysis (LTEA) Assay for Glutathione S-transferase M3 (GSTM3) using HepaRG (AID 2283501)
# In short: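 qRT-PCR read-out of GSTM3 transcript, normalized to three housekeeping genes, from human HepaRG cells after 48 h chemical exposure. Eight-point half-log series, top 100 uM, 0.5% DMSO vehicle; gain or loss fitted relative to DMSO baseline.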
# [4] = read-out: Heat shock 70 kDa protein 1 (HSPA1A), gene 3303; assay: LTEA_HepaRG_HSPA1A: Life Technologies and Expression Analysis (LTEA) Assay for Heat shock 70 kDa protein 1 (HSPA1A) using HepaRG (AID 2283502)
# In short: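 Cells were plated and cultured for 48 h, then switched to serum-free induction medium. Chemicals were added at eight half-log concentrations up to 100 uM for 48 h. RNA was then isolated and HSPA1A measured by qRT-PCR with bidirectional curve fitting against DMSO.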
# [5] = read-out: Hypoxia-inducible factor 1-alpha (Homo sapiens) (UniProt Q16665); assay: LTEA_HepaRG_HIF1A: Life Technologies and Expression Analysis (LTEA) Assay for Hypoxia-inducible factor 1 (HIF1A) Trancription factor using HepaRG (AID 2283503)
# In short: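 HIF1A transcript level read by qRT-PCR (ACTB, GAPDH, POLR2A normalization) after 48 h chemical exposure of HepaRG cultures. Eight half-log concentrations, top 100 uM, 0.5% DMSO vehicle, duplicates; bidirectional curve fit against DMSO baseline.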
# [6] = read-out: 3-Hydroxy-3-Methylglutaryl-CoA Synthase 2 (HMGCS2), HMGCS2 (gene 3158); assay: LTEA_HepaRG_HMGCS2: Life Technologies and Expression Analysis (LTEA) Assay for 3-Hydroxy-3-Methylglutaryl-CoA Synthase 2 (HMGCS2) using HepaRG (AID 2283504)
# In short: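 qRT-PCR read-out of HMGCS2 transcript, normalised to three housekeeping genes, in HepaRG cells after 48 h chemical exposure. Eight-point curves from 100 uM, half-log dilutions, 0.5% DMSO vehicle; gain or loss fitted relative to DMSO baseline.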
# HGF (gene 3082) = assay: LTEA_HepaRG_HGF: Life Technologies and Expression Analysis (LTEA) Assay for Hepatocyte Growth Facto (HGF) using HepaRG (AID 2283505)
# In short: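 HepaRG, 48 h dosing, 8-pt half-log series from 100 uM in 0.5% DMSO, duplicates. Readout: TaqMan qRT-PCR of HGF mRNA, housekeeping-normalized; bidirectional curve fit vs DMSO baseline.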
# [7] = read-out: Intercellular Adhesion Molecule 1 (ICAM1), ICAM1 (gene 3383); assay: LTEA_HepaRG_ICAM1: Life Technologies and Expression Analysis (LTEA) Assay for Intercellular Adhesion Molecule 1 (ICAM1) using HepaRG (AID 2283507)
# In short: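 HepaRG, 48 h exposure, 8-pt half-log series from 100 uM, 0.5% DMSO vehicle, duplicates. Readout: TaqMan qRT-PCR mRNA, housekeeping-normalized (ACTB/GAPDH/POLR2A). Bidirectional curve fit vs DMSO baseline.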
# [8] = read-out: Insulin-like growth factor-binding protein 1 (IGFBP1), IGFBP1 (gene 3484); assay: LTEA_HepaRG_IGFBP1: Life Technologies and Expression Analysis (LTEA) Assay for Insulin-like growth factor-binding protein 1 (IGFBP1) using HepaRG (AID 2283508)
# In short: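 qRT-PCR mRNA read-out (TaqMan, Fluidigm array), normalised to three housekeeping genes; HepaRG cells, 48 h exposure, 8-pt half-log series from 100 uM, 0.5% DMSO vehicle; bidirectional curve fit vs DMSO baseline.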
# [9] = read-out: Interleukin 6 (IL6), IL6 (gene 3569); assay: LTEA_HepaRG_IL6: Life Technologies and Expression Analysis (LTEA) Assay for Interleukin 6 (IL6) using HepaRG (AID 2283509)
# In short: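 Transcript levels, normalized to three housekeeping genes, were quantified by qRT-PCR after 48 h chemical treatment of HepaRG cells. Eight-point half-log series from 100 uM in 0.5% DMSO, duplicates. Fitted both directions against DMSO baseline.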
# [10] = read-out: Interleukin 6 Receptor (IL6R), IL6R (gene 3570); assay: LTEA_HepaRG_IL6R: Life Technologies and Expression Analysis (LTEA) Assay for Interleukin 6 Receptor (IL6R) using HepaRG (AID 2283510)
# In short: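 Cells were thawed, plated and cultured 48 h, then medium was changed to serum-free induction medium. Chemicals were added in duplicate (100 uM top, half-log steps, 0.5% DMSO) for 48 h. Lysates were analyzed by qRT-PCR for IL6R expression.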
# [11] = read-out: Potassium channel subfamily K member 1 (KCNK1), KCNK1 (gene 3775); assay: LTEA_HepaRG_KCNK1: Life Technologies and Expression Analysis (LTEA) Assay for Potassium channel subfamily K member 1 (KCNK1) using HepaRG (AID 2283511)
# In short: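 KCNK1 transcript measured by TaqMan qRT-PCR against three housekeeping genes, after HepaRG cells were treated 48 h with eight half-log concentrations (top 100 uM, 0.5% DMSO). Curves fitted bidirectionally relative to vehicle.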
# [12] = read-out: Keratin 19 (KRT19), KRT19 (gene 3880); assay: LTEA_HepaRG_KRT19: Life Technologies and Expression Analysis (LTEA) Assay for Keratin 19 (KRT19) using HepaRG (AID 2283512)
# In short: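 HepaRG, 48 h chemical exposure, 8-pt half-log CRC from 100 uM, 0.5% DMSO vehicle, duplicates. Readout: TaqMan qRT-PCR of KRT19 mRNA, housekeeping-normalized (ACTB/GAPDH/POLR2A). Bidirectional fit vs DMSO baseline.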
# [13] = read-out: JUN Transcription Factor, JUN (gene 3725); assay: LTEA_HepaRG_JUN: Life Technologies and Expression Analysis (LTEA) Assay for JUN Transcription Factor using HepaRG (AID 2283513)
# In short: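 Read-out is JUN transcript level by TaqMan qRT-PCR, normalized to ACTB, GAPDH and POLR2A, after 48 h chemical treatment of HepaRG cells. Concentration-response spanned eight half-log points up to 100 uM in 0.5% DMSO.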
# [14] = read-out: Lipase C (LIPC), LIPC (gene 3990); assay: LTEA_HepaRG_LIPC: Life Technologies and Expression Analysis (LTEA) Assay for Lipase C (LIPC) using HepaRG (AID 2283514)
# In short: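 LIPC expression was quantified by qRT-PCR against three housekeeping genes (ACTB, GAPDH, POLR2A). Differentiated human HepaRG cells received eight half-log doses (top 100 uM, 0.5% DMSO) in duplicate for 48 h; fitting bidirectional relative to DMSO.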
# [15] = read-out: Lipoprotein lipase (LPL), LPL (gene 4023); assay: LTEA_HepaRG_LPL: Life Technologies and Expression Analysis (LTEA) Assay for Lipoprotein lipase (LPL) using HepaRG (AID 2283515)
# In short: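 LPL transcript levels quantified by TaqMan qRT-PCR against three housekeeping genes after 48 h chemical treatment of HepaRG cells. Eight-point half-log series from 100 uM in 0.5% DMSO, tested in duplicate; bidirectional fitting versus vehicle.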
# [16] = read-out: matrix metalloproteinase-10 (MMP10), MMP10 (gene 4319); assay: LTEA_HepaRG_MMP10: Life Technologies and Expression Analysis (LTEA) Assay for matrix metalloproteinase-10 (MMP10) using HepaRG (AID 2283517)
# In short: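 Expression measured by TaqMan qRT-PCR with ACTB/GAPDH/POLR2A normalisation after 48 h chemical exposure of HepaRG cells. Eight half-log concentrations, top 100 uM, 0.5% DMSO vehicle, duplicates; gain or loss fitted against vehicle.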
# [17] = read-out: MicroRNA 122 (MIR122), gene 406906; assay: LTEA_HepaRG_MIR122: Life Technologies and Expression Analysis (LTEA) Assay for MicroRNA 122 (MIR122) using HepaRG (AID 2283516); also: the transcript read is the microRNA miR-122
# In short: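 Human liver HepaRG cultures receive test chemicals for 48 h at eight half-log concentrations from 100 uM. Expression is quantified by qRT-PCR with ACTB/GAPDH/POLR2A normalization and fitted bidirectionally against 0.5% DMSO.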
# [18] = read-out: Glutamate-cysteine ligase catalytic (GCLC), GCLC (gene 2729); assay: LTEA_HepaRG_GCLC: Life Technologies and Expression Analysis (LTEA) Assay for Glutamate-cysteine ligase catalytic (GCLC) using HepaRG (AID 2283498)
# In short: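 Expression by TaqMan qRT-PCR, normalized to three housekeeping genes (ACTB, GAPDH, POLR2A), with up- or down-regulation fitted against DMSO. HepaRG cells dosed in duplicate for 48 h with 8 half-log concentrations up to 100 uM, vehicle 0.5% DMSO.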
# [19] = read-out: Insulin Like Growth Factor 1 (IGF1), IGF1 (gene 3479); assay: LTEA_HepaRG_IGF1: Life Technologies and Expression Analysis (LTEA) Assay for Insulin Like Growth Factor 1 (IGF1) using HepaRG (AID 2283506)
# In short: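 Cells are thawed, plated and cultured 48 h, then exposed in duplicate to chemical (highest 100 uM, half-log steps, 0.5% DMSO) for another 48 h. Total RNA is analysed by Fluidigm qRT-PCR for IGF1 expression relative to vehicle.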
# Hypoxia-inducible factor 1-alpha (Homo sapiens), sequence (Q16665 whole entry, looked up): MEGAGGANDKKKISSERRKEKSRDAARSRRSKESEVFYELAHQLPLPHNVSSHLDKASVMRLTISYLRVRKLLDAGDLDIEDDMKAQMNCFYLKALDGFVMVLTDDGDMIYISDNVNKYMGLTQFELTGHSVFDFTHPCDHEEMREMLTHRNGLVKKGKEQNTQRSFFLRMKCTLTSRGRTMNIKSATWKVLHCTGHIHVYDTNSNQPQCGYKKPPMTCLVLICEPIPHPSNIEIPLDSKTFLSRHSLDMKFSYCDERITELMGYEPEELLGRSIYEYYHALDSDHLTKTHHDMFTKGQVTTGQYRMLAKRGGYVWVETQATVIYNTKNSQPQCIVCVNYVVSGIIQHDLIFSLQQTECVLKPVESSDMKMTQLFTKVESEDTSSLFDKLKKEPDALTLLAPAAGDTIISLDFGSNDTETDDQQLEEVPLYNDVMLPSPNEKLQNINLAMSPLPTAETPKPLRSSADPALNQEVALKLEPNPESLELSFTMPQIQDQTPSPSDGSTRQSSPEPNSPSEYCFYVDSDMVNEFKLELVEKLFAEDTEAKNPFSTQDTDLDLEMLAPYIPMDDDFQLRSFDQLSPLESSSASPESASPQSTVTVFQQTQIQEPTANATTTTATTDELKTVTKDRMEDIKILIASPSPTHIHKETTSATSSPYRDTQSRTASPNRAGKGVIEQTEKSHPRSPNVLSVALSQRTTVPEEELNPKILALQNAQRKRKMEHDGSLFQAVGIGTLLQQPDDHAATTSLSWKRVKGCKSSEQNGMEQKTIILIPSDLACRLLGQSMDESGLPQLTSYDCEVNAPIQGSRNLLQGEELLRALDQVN
structure (smiles),measurement,setting,value
CCCCN(CCCC)CCCC,outcome,[1],inactive
same,outcome,[2],inactive
same,outcome,[3],inactive
same,outcome,[4],inactive
same,outcome,[5],inactive
same,outcome,[6],inactive
same,outcome,HGF (gene 3082),inactive
same,outcome,[7],inactive
same,outcome,[8],inactive
same,outcome,[9],inactive
same,outcome,[10],inactive
same,outcome,[11],inactive
same,outcome,[12],inactive
same,outcome,[13],inactive
same,outcome,[14],inactive
same,outcome,[15],inactive
same,outcome,[16],inactive
CCCCCCCCCCCC(=O)OC,outcome,[1],inactive
same,outcome,[2],inactive
same,outcome,[3],inactive
same,outcome,[4],inactive
same,outcome,[5],inactive
same,outcome,[6],inactive
same,outcome,HGF (gene 3082),inactive
same,outcome,[7],inactive
same,outcome,[8],inactive
same,outcome,[9],inactive
same,outcome,[10],inactive
same,outcome,[11],inactive
same,outcome,[12],inactive
same,outcome,[13],inactive
same,outcome,[14],inactive
same,outcome,[15],inactive
same,outcome,[17],inactive
same,outcome,[16],inactive
CCCc1cc(=O)[nH]c(=S)[nH]1,outcome,[18],inactive
same,outcome,[1],inactive
same,outcome,[2],inactive
same,outcome,[3],inactive
same,outcome,[6],inactive
same,outcome,HGF (gene 3082),inactive
same,outcome,[19],inactive
same,outcome,[7],inactive
same,outcome,[8],inactive
same,outcome,[9],inactive
same,outcome,[10],inactive
same,outcome,[11],inactive
same,outcome,[12],inactive
same,outcome,[13],inactive
same,outcome,[14],inactive
same,outcome,[15],inactive
NC(=O)Cn1c(=O)cc(CCN2CCN(c3nccc4sccc34)CC2)c2ccc(F)cc21,outcome,[18],inactive
same,AC50,[1],83.8 µM (active)
same,outcome,[2],inactive
same,outcome,[3],inactive
same,AC50,[5],13.1 µM (active)
same,outcome,HGF (gene 3082),inactive
same,outcome,[19],inactive
same,AC50,[7],50 µM (active)
same,AC50,[8],76.6 µM (active)
same,outcome,[9],inactive
same,outcome,[10],inactive
same,outcome,[11],inactive
same,outcome,[12],inactive
same,AC50,[14],50 µM (active)
same,AC50,[15],50 µM (active)
same,outcome,[17],inactive
